Measured values as given in the supplement of paper PMC12645437, “Orthogonal IMiD-Degron Pairs Induce Selective Protein Degradation in Cells” (ACS Chemical Biology, 2025).
Over roughly 8,300 sequences, “log2 fold change of degron read counts, EGFP-low vs EGFP+ sorted cells (limma voom), compound-induced degradation” has its median near -1.1; the highest 2% begin near 3.2. The sample holds the highest values, similar sequences and a random draw of the others, so the mix is not that of the screen.

Biological target: T1, CRBN, Q96SW2
T1 chain: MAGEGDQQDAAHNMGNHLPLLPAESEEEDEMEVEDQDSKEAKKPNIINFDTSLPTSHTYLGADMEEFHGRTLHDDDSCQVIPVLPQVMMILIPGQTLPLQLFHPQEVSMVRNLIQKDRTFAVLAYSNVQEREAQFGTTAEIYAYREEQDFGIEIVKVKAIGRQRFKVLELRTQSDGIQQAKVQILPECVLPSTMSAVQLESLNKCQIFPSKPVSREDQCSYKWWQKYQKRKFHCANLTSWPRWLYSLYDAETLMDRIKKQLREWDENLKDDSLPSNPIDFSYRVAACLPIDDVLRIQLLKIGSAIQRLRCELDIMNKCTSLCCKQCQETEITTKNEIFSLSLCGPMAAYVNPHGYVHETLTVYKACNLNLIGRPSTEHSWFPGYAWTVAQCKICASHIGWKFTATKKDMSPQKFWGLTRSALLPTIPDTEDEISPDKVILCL
Assay: log2 fold change of degron read counts, EGFP-low vs EGFP+ sorted cells (limma voom), compound-induced degradation; higher = more compound-induced degradation of the degron-EGFP fusion; degrons are variants of IKZF1/3 zinc finger 2; compound dose not given here
Conditions: Jurkat, 18 h

[1] = compound: compound 19 (5-tert-butyl-thalidomide)
[2] = compound: compound 22 (5-morpholino-thalidomide)
[3] = compound: compound 33 (diphenyl IMiD analogue)
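Note: pooled lentiviral library of zinc finger degron-EGFP fusions in mCherry-positive Jurkat cells, FACS-sorted after compound exposure, with degron abundance counted by next-generation sequencing.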

FWCNICGAGFTQKGNLLRHIKL [46F_47W_49N_50I_52G_53A_54G_55F_67L_, Q9UKT9] was tested, and the “log2 fold change of degron read counts” value [1] was 1.8, the “log2 fold change of degron read counts” value [2] was 1.84 and the “log2 fold change of degron read counts” value [3] was 0.64. For the same sequence, the “log2 fold change of degron read counts” value (compound: thalidomide) was -0.741.

FTCDQCGAIFTQKGNLLRHIKL [46F_47T_49D_50Q_52G_53A_54I_55F_67L_, Q9UKT9] was tested, and the “log2 fold change of degron read counts” value [1] was -3.12, the “log2 fold change of degron read counts” value [2] was -2.8 and the “log2 fold change of degron read counts” value [3] was -2.46. For the same sequence, the “log2 fold change of degron read counts” value (compound: thalidomide) was -2.63.

LTCEICGFFCTQKGNLLRHIKL [46L_47T_49E_50I_52G_53F_54F_55C_67L_, Q9UKT9] was tested, and the “log2 fold change of degron read counts” value [1] was 0.0809, the “log2 fold change of degron read counts” value [2] was 0.0956 and the “log2 fold change of degron read counts” value [3] was 0.606. For the same sequence, the “log2 fold change of degron read counts” value (compound: thalidomide) was 0.98.

In the case of FFCNICGAKFTQKGNLLRHIKL [46F_47F_49N_50I_52G_53A_54K_55F_67L_, Q9UKT9], the “log2 fold change of degron read counts” value [1] is reported as 1.77, the “log2 fold change of degron read counts” value [2] is reported as 1.78 and the “log2 fold change of degron read counts” value [3] is reported as 0.0329. The “log2 fold change of degron read counts” value (compound: thalidomide) was -0.6.

With FQCNVCGAGFTQKGNLLRHIKL [46F_47Q_49N_50V_52G_53A_54G_55F_67L_, Q9UKT9] the “log2 fold change of degron read counts” value [1] was -0.572, the “log2 fold change of degron read counts” value [2] was -0.754 and the “log2 fold change of degron read counts” value [3] was -0.58. The “log2 fold change of degron read counts” value (compound: thalidomide) was 1.66.

In the case of FQCNQCGRQFTQKGNLLRHIKL [46F_47Q_49N_50Q_52G_53R_54Q_55F_67L_, Q9UKT9], the “log2 fold change of degron read counts” value [1] is reported as -3.25, the “log2 fold change of degron read counts” value [2] is reported as -3.61 and the “log2 fold change of degron read counts” value [3] is reported as -3.19. The “log2 fold change of degron read counts” value (compound: thalidomide) was -2.34.

For FKCDQCGAQFTQKGNLLRHIKL [46F_47K_49D_50Q_52G_53A_54Q_55F_67L_, Q9UKT9], the “log2 fold change of degron read counts” value [1] was -2.9, the “log2 fold change of degron read counts” value [2] was -3.7 and the “log2 fold change of degron read counts” value [3] was -3.4. The “log2 fold change of degron read counts” value (compound: thalidomide) was -3.16.

In the case of FECDQCGANFTQKGNLLRHIKL [46F_47E_49D_50Q_52G_53A_54N_55F_67L_, Q9UKT9], the “log2 fold change of degron read counts” value [1] is reported as -3.58, the “log2 fold change of degron read counts” value [2] is reported as -4.58 and the “log2 fold change of degron read counts” value [3] is reported as -1.92. The “log2 fold change of degron read counts” value (compound: thalidomide) was -1.86.

FACEQCGAFFTQKGNLLRHIKL [46F_47A_49E_50Q_52G_53A_54F_55F_67L_, Q9UKT9] was tested, and the “log2 fold change of degron read counts” value [1] was -1.43, the “log2 fold change of degron read counts” value [2] was -2.96 and the “log2 fold change of degron read counts” value [3] was -2.14. The “log2 fold change of degron read counts” value (compound: thalidomide) was -2.45.

With FHCDVCGAQFTQKGNLLRHIKL [46F_47H_49D_50V_52G_53A_54Q_55F_67L_, Q9UKT9] the “log2 fold change of degron read counts” value [1] was -0.281, the “log2 fold change of degron read counts” value [2] was 0.385 and the “log2 fold change of degron read counts” value [3] was -0.661. The “log2 fold change of degron read counts” value (compound: thalidomide) was -1.69.

In the case of FVCDVCGAQFTQKGNLLRHIKL [46F_47V_49D_50V_52G_53A_54Q_55F_67L_, Q9UKT9], the “log2 fold change of degron read counts” value [1] is reported as -1.63, the “log2 fold change of degron read counts” value [2] is reported as 0.889 and the “log2 fold change of degron read counts” value [3] is reported as 1.87. For the same sequence, the “log2 fold change of degron read counts” value (compound: thalidomide) was 0.809.

For FYCDVCGAQFTQKGNLLRHIKL [46F_47Y_49D_50V_52G_53A_54Q_55F_67L_, Q9UKT9], the “log2 fold change of degron read counts” value [1] was 2.41, the “log2 fold change of degron read counts” value [2] was 3.24 and the “log2 fold change of degron read counts” value [3] was 1.63. The “log2 fold change of degron read counts” value (compound: thalidomide) was -0.781.

FQCDVCGAQFTQKGNLLRHIKL [46F_47Q_49D_50V_52G_53A_54Q_55F_67L_, Q9UKT9] was tested, and the “log2 fold change of degron read counts” value [1] was -1.59, the “log2 fold change of degron read counts” value [2] was 0.635 and the “log2 fold change of degron read counts” value [3] was 0.642. The “log2 fold change of degron read counts” value (compound: thalidomide) was 2.41.

For FECDVCGAQFTQKGNLLRHIKL [46F_47E_49D_50V_52G_53A_54Q_55F_67L_, Q9UKT9], the “log2 fold change of degron read counts” value [1] was -2.41, the “log2 fold change of degron read counts” value [2] was -2.69 and the “log2 fold change of degron read counts” value [3] was -1.62. For the same sequence, the “log2 fold change of degron read counts” value (compound: thalidomide) was -0.629.

For FWCDVCGAQFTQKGNLLRHIKL [46F_47W_49D_50V_52G_53A_54Q_55F_67L_, Q9UKT9], the “log2 fold change of degron read counts” value [1] was 2.68, the “log2 fold change of degron read counts” value [2] was 3.85 and the “log2 fold change of degron read counts” value [3] was 1.36. For the same sequence, the “log2 fold change of degron read counts” value (compound: thalidomide) was -0.531.

For FGCPQCGAFFTQKGNLLRHIKL [46F_47G_49P_50Q_52G_53A_54F_55F_67L_, Q9UKT9], the “log2 fold change of degron read counts” value [1] was -0.126, the “log2 fold change of degron read counts” value [2] was -1.28 and the “log2 fold change of degron read counts” value [3] was 2.09. For the same sequence, the “log2 fold change of degron read counts” value (compound: thalidomide) was -1.62.

For FRCSVCGHMFTQKGNLLRHIKL [46F_47R_49S_50V_52G_53H_54M_55F_67L_, Q9UKT9], the “log2 fold change of degron read counts” value [1] was -2.17, the “log2 fold change of degron read counts” value [2] was -2.3 and the “log2 fold change of degron read counts” value [3] was -2.41. For the same sequence, the “log2 fold change of degron read counts” value (compound: thalidomide) was -2.23.

With FVCNVCGAWFTQKGNLLRHIKL [46F_47V_49N_50V_52G_53A_54W_55F_67L_, Q9UKT9] the “log2 fold change of degron read counts” value [1] was -2.28, the “log2 fold change of degron read counts” value [2] was -1.99 and the “log2 fold change of degron read counts” value [3] was -1.2. For the same sequence, the “log2 fold change of degron read counts” value (compound: thalidomide) was -1.25.

For LTCNQCGFLCTQKGNLLRHIKL [46L_47T_49N_50Q_52G_53F_54L_55C_67L_, Q9UKT9], the “log2 fold change of degron read counts” value [1] was -2.17, the “log2 fold change of degron read counts” value [2] was -2.63 and the “log2 fold change of degron read counts” value [3] was -2.25. For the same sequence, the “log2 fold change of degron read counts” value (compound: thalidomide) was -1.91.

With FACPVCGAGFTQKGNLLRHIKL [46F_47A_49P_50V_52G_53A_54G_55F_67L_, Q9UKT9] the “log2 fold change of degron read counts” value [1] was 3.42, the “log2 fold change of degron read counts” value [2] was 1.04 and the “log2 fold change of degron read counts” value [3] was 0.678. The “log2 fold change of degron read counts” value (compound: thalidomide) was 0.677.

FHCPVCGAGFTQKGNLLRHIKL [46F_47H_49P_50V_52G_53A_54G_55F_67L_, Q9UKT9] was tested, and the “log2 fold change of degron read counts” value [1] was 2.85, the “log2 fold change of degron read counts” value [2] was 1.03 and the “log2 fold change of degron read counts” value [3] was 2.35. For the same sequence, the “log2 fold change of degron read counts” value (compound: thalidomide) was -0.326.

With FVCPVCGAGFTQKGNLLRHIKL [46F_47V_49P_50V_52G_53A_54G_55F_67L_, Q9UKT9] the “log2 fold change of degron read counts” value [1] was 0.554, the “log2 fold change of degron read counts” value [2] was 2.67 and the “log2 fold change of degron read counts” value [3] was 1.71. For the same sequence, the “log2 fold change of degron read counts” value (compound: thalidomide) was 2.79.

For FGCPVCGAGFTQKGNLLRHIKL [46F_47G_49P_50V_52G_53A_54G_55F_67L_, Q9UKT9], the “log2 fold change of degron read counts” value [1] was 3.26, the “log2 fold change of degron read counts” value [2] was 1.13 and the “log2 fold change of degron read counts” value [3] was 2.32. For the same sequence, the “log2 fold change of degron read counts” value (compound: thalidomide) was 0.332.

With FYCPVCGAGFTQKGNLLRHIKL [46F_47Y_49P_50V_52G_53A_54G_55F_67L_, Q9UKT9] the “log2 fold change of degron read counts” value [1] was 3.05, the “log2 fold change of degron read counts” value [2] was 2.07 and the “log2 fold change of degron read counts” value [3] was 2.22. The “log2 fold change of degron read counts” value (compound: thalidomide) was -0.0832.

With FFCPVCGAGFTQKGNLLRHIKL [46F_47F_49P_50V_52G_53A_54G_55F_67L_, Q9UKT9] the “log2 fold change of degron read counts” value [1] was 3.15, the “log2 fold change of degron read counts” value [2] was 2.03 and the “log2 fold change of degron read counts” value [3] was 1.8. For the same sequence, the “log2 fold change of degron read counts” value (compound: thalidomide) was 0.528.

In the case of FRCPVCGAGFTQKGNLLRHIKL [46F_47R_49P_50V_52G_53A_54G_55F_67L_, Q9UKT9], the “log2 fold change of degron read counts” value [1] is reported as 2.32, the “log2 fold change of degron read counts” value [2] is reported as 1.95 and the “log2 fold change of degron read counts” value [3] is reported as 2.25. For the same sequence, the “log2 fold change of degron read counts” value (compound: thalidomide) was 1.72.

With FQCPVCGAGFTQKGNLLRHIKL [46F_47Q_49P_50V_52G_53A_54G_55F_67L_, Q9UKT9] the “log2 fold change of degron read counts” value [1] was 2.21, the “log2 fold change of degron read counts” value [2] was 2.03 and the “log2 fold change of degron read counts” value [3] was 1.81. For the same sequence, the “log2 fold change of degron read counts” value (compound: thalidomide) was 3.38.

With FCCPVCGAGFTQKGNLLRHIKL [46F_47C_49P_50V_52G_53A_54G_55F_67L_, Q9UKT9] the “log2 fold change of degron read counts” value [1] was 2.96, the “log2 fold change of degron read counts” value [2] was 1.65 and the “log2 fold change of degron read counts” value [3] was 1.8. The “log2 fold change of degron read counts” value (compound: thalidomide) was 1.26.
